# Source: PubChem BioAssay AID1240 (Sanford-Burnham Center for Chemical Genomics, 2008)
# The whole screen tested about 50,000 compounds, of which about 800 (1.6%) showed an effect of 50% or more. The sample as a whole holds a higher share of strong results than the screen did.
# Target: Bcl-2-like protein 10 (Homo sapiens) (UniProt Q9HD36)
# Assay: Phenotype converters, Bcl-B/TR3 peptide binding displacement, primary biochemical FP (AID 1240);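 also: 0% = Bcl-B with tracer peptide and DMSO and 100% = tracer peptide lacking Bcl-B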
# Details: GST-Bcl-B / FITC-TR3 peptide fluorescence polarization; stronger effect = higher value; compound at 3.75 mg/L
# Bcl-2-like protein 10 (Homo sapiens), sequence (Q9HD36 whole entry, looked up): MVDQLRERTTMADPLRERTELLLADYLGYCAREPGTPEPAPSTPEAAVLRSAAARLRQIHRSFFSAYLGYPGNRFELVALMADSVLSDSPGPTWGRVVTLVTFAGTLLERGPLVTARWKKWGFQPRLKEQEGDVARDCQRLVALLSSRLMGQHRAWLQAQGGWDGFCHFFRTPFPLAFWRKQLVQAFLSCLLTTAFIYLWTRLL
row,Compound,displacement [%]
1,CC(C)COc1ccc(C(=O)Nc2ccc(-c3nc4ccccc4o3)cc2)cc1,10
2,CCOC(=O)CONC(=NCc1ccccc1)c1nonc1N,3.6
3,Cc1ccc(-c2csc(-c3cc4cc([N+](=O)[O-])ccc4oc3=O)n2)cc1,-7.9
4,COc1cc(NC(=O)c2ccc(-c3ccccc3[N+](=O)[O-])o2)ccc1NC(=O)c1ccco1,7.1
5,N/C(=N/S(=O)(=O)c1ccc(Br)cc1)c1ccccc1,8.5
6,COc1ccc(C=C2NC(=S)N(c3ccccc3)C2=O)c(OC)c1,3.7
7,CCCC1CCc2nc3ccccc3c(C(=O)O)c2C1 (centres undefined),-10.4
8,O=C(CCCN1C(=O)/C(=C\c2cccs2)SC1=S)Nc1ccc(F)c(Cl)c1,3.9
9,CCN1C(=O)/C(=C\c2cn(CCOc3ccccc3C)c3ccccc23)SC1=S,127
10,Cc1cc(C)nc(NS(=O)(=O)c2ccc(N/C=C\C(=O)c3cccs3)cc2)n1,78.5
11,COc1ccc(N2C(=O)NC(=O)/C(=C/c3ccc(OCCOc4ccc(C)cc4)c(OC)c3)C2=O)cc1,12.8
12,c1ccc(Oc2cccc(CSc3nnnn3-c3ccccc3)c2)cc1,1
13,Cc1ccc(/C=C2\SC(=S)N(CCc3ccccc3)C2=O)cc1,17
14,CCCC1=C(C(=O)OCC)C(c2ccc(CC)cc2)NC(=O)N1 (centres undefined),-8.5
15,Cc1cccc(N/C=C/C(=O)c2ccc(Cl)cc2)c1,-2.2
16,Cn1cc(C=C2C(=O)NC(=S)NC2=O)c2ccccc21,8.8
17,COCCN1C(=O)/C(=C\c2ccc3c(c2)OCO3)C(C(=O)OC)=C1C,-8
18,COc1ccc(-c2csc(-c3cc4cc(Cl)cc(Cl)c4oc3=O)n2)cc1,75
19,COC(=O)c1cc(N=NC2=C(O)CC(C)(C)CC2=O)cc(C(=O)OC)c1,-7.3
20,O=C(N(c1cccc(C(F)(F)F)c1)C1C=CS(=O)(=O)C1)C(F)(F)F (centres undefined),14.6

row,Compound,displacement [%]
1,COc1ccc(-c2nc(NC(=O)c3ccccc3F)sc2-c2ccc([N+](=O)[O-])cc2)cc1,13.6
2,CC(=O)N(C1=C(N2CCCCC2)C(=O)c2ccccc2C1=O)c1ccc(C)cc1,11.1
3,Cc1ccc(/C=C/C(=O)Nc2cccc([N+](=O)[O-])c2)o1,10.1
4,CN(C)c1ccc(/C=N/NC(=O)Cn2c3ccccc3c(=O)c3ccccc32)cc1[N+](=O)[O-],2.3
5,CC(C)(C)c1cc(C2=C(N3CCOCC3)C(=O)c3ccccc3C2=O)cc(C(C)(C)C)c1O,11.6
6,O=C1C(Nc2ccccc2)=CC(c2cccc(F)c2)N1c1ccccc1 (centres undefined),14.1
7,COc1ccc(/C=C2\C=C(c3ccc(C)cc3)OC2=O)cc1C,10.4
8,O=C(Cc1ccc(Br)cc1)Nc1cc([N+](=O)[O-])ccc1Cl,4.4
9,COc1ccc(/C=C2\SC(=S)N(C(C)C)C2=O)cc1,-3.9
10,O=c1oc(-c2ccco2)nc2ccccc12,15.9
11,COc1ccc(C2Nc3ccccc3NC3=C2C(=O)CC(c2ccccc2)C3)c(OC)c1 (centres undefined),5.9
12,Cc1ccc(C=C2C(=O)NC(=O)N(c3cccc(Cl)c3)C2=O)s1,87.1
13,Cc1ccc(-c2ccc(OCC(=O)N3CCCc4ccccc43)cc2)cc1,59.3
14,CCc1ccc(/C=C(/C#N)c2nc3ccc(C)cc3[nH]2)cc1,3.2
15,CSC(=O)NC1(Cc2ccc(O)cc2)CCCCC1,-4.1
16,CCOc1ccc(C(=O)Nc2ccc(-c3nc4ccc(C)cc4s3)cc2)cc1,13.3
17,CCOc1cccc(/C=C2/SC(=S)NC2=O)c1O,5.7
18,O=C1S/C(=C/c2ccc(-c3cccc([N+](=O)[O-])c3)o2)C(=O)N1c1ccccc1,111
19,O=C(O)CCCN1C(=O)/C(=C/c2cccc(Br)c2)SC1=S,91.2
20,O=C1c2c(Cl)ccc(Cl)c2C(=O)N1c1ccccc1O,9.8

row,Compound,displacement [%]
1,CC1(C)Nc2ccccc2N(CCC(=O)N2CCOCC2)C1=O,9
2,COc1ccc(/C=C2\C=C(c3ccc(Cl)cc3)OC2=O)c(OC)c1,25.2
3,O=C(Oc1ccc(/C=N/O)cc1)c1ccc(Br)cc1,1.6
4,N#Cc1c(-c2ccc(Br)cc2)cc(-c2ccc3c(c2)OCO3)c(C#N)c1N,4.5
5,Cc1cccc(-n2c(C)cc(C=C3C(=O)c4ccccc4C3=O)c2C)c1,138
6,COCCOC(=O)c1c(C)oc2c1cc(NS(=O)(=O)c1ccc(F)cc1)c1ccccc12,18
7,COc1ccc([N+](=O)[O-])cc1-c1ccc(/C=C2\C(=O)NC(=O)N(c3cc(C)cc(C)c3)C2=O)o1,92.6
8,C=CCc1ccccc1OCCn1cc(C=C2C(=O)NC(=S)NC2=O)c2ccccc21,53.6
9,COc1ccc(Br)cc1C(=O)Nc1ccc(-c2nc3ncccc3o2)cc1,5.4
10,O=C1C(C=NCc2ccc(Cl)c(Cl)c2)=C(O)c2ccccc21,2.5
11,Cc1ccc(N(CC(=O)NCCc2ccccc2)S(C)(=O)=O)cc1Cl,19.2
12,COc1ccc(/C=C2/SC(=S)N(Cc3ccccc3)C2=O)cc1OC,16.1
13,O=C(Nc1ncc(Cc2ccc(F)cc2)s1)C1CCCO1 (centres undefined),15.4
14,C/C(=N\OC/C(O)=C(\C#N)c1nc2ccccc2[nH]1)c1ccc(Br)cc1,46.6
15,COc1ccc(C2NC(=O)NC(C)=C2C(=O)Nc2cccc(Cl)c2)cc1 (centres undefined),11.4
16,O=C1NC(=O)c2ccc3c4c(ccc1c24)CC3,55.5
17,CCOC(=O)C1=C(C)N=c2s/c(=C\c3ccco3)c(=O)n2C1c1ccccc1 (centres undefined),16.5
18,COc1cccc(/C=N/NC(=O)c2cc(C)[nH]n2)c1OC,-9
19,CC(=O)Oc1ccccc1/C=C1\C=C(c2ccc(Br)cc2)OC1=O,12
